High-throughput results as filed in PubChem BioAssay.
ABCB6 inh MLPCN: blocks the human ABCB6 transporter; K562-ABCB6 porphyrin accumulation, flow cytometry, 1 h; hits give low values; Q9NP58; fluorescence ratio to DMSO, % at 10 µM; AID 602162; 360,000 compounds, 0.19% hits;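 active means fluorescence ratio to DMSO below 75%, the collection mean minus 3 SD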;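 further: signal is porphyrin accumulated inside mitochondria; 100% equals median channel fluorescence of DMSO control wells; lower ratio means ABCB6 inhibition with less porphyrin fluorescence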
Target sequence (Q9NP58 whole entry, looked up): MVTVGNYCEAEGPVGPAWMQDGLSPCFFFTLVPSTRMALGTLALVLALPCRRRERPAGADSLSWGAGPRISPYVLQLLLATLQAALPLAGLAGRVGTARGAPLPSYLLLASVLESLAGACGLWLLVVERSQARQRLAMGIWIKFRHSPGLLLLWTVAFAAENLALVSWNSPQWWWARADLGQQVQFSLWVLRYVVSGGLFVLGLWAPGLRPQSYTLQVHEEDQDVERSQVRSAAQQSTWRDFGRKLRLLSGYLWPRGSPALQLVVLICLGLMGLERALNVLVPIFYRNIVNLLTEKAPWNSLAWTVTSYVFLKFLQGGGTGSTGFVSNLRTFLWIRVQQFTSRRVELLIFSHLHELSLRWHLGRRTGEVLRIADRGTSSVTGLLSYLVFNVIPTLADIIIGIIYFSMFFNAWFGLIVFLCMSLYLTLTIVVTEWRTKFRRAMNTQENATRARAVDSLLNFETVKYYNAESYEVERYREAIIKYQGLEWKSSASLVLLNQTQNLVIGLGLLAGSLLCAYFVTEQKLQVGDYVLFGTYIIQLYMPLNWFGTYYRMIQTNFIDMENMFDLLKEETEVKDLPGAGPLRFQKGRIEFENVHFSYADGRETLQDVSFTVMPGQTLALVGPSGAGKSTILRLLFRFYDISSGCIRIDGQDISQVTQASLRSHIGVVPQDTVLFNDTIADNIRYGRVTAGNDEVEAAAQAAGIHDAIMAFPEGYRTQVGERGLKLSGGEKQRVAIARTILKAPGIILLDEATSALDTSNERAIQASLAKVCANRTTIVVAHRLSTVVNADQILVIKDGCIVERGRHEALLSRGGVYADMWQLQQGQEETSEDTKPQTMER
MLLE-PAM2 inh: inhibitors of microRNA-mediated deadenylation, human PABP1 MLLE binding; P11940; GST-MLLE / FITC-PAM2 fluorescence polarization; inhibition, % at 20 µM; 360,000 compounds, 0.36% hits; in the data active means inhibition above about 35%, passing the limit was not always enough;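 further: plate controls were DMSO wells with GST-MLLE for no effect and wells lacking GST-MLLE protein for full effect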
eIF4H FP inh: inhibitors of RNA binding by human eIF4H; inhibition, % at 35 µM; 290,000 compounds, 0.94% hits; Q15056; eIF4H fluorescence polarization binding assay; AID 2012;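 further: calls also rest on retests at 20 µM and on dose response follow-up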
PABP FP inh: PABP-poly(A) binding inhibition; 290,000 compounds, 1% hits; PABP-poly(A) RNA binding, fluorescence polarization; AID 2014; calls only at 35 µM; P11940;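 further: calls also rest on retests at 20 µM and on dose response follow-up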
PHOSPHO1 block: PHOSPHO1 (human) inhibition; Q8TCT1; recombinant PHOSPHO1, absorbance phosphatase assay; AID 1565; inhibition, % at 13.3 µM; 290,000 compounds, 1.1% hits; in the data active means inhibition above about 60%
AI-2 QS mod: modulators of Vibrio harveyi AI-2 quorum sensing system. AID 2094. activity change, % at 7.5 µM. 300,000 compounds, 0.4% hits. Vibrio harveyi JMH597 AI-2 luminescence/OD600 ratio, 9 h; hits give low values; strain lacks LuxN and CqsS sensors; 0 = neutral-control median; in the data active means activity change below about -75%, passing the limit was not always enough;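 further: luminescence divided by OD600 gain over 9 h not by final OD600 alone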
Numbers without * were called inactive; i = inactive; ? = inconclusive; . = no result shown; + = active, no number. Only some compounds are listed: those with a hit (about 2.6% of all), similar ones and a draw of the others. Unless noted, how the calls were made is not given here.

SMILES	ABCB6 inh MLPCN	MLLE-PAM2 inh	eIF4H FP inh	PABP FP inh	PHOSPHO1 block	AI-2 QS mod
COCC(=O)N(C)C[C@@H]1Oc2ncc(Br)cc2C(=O)N([C@@H](C)CO)C[C@H]1C	100	-2	.	.	.	.
CCc1nc2c(OCc3ccc(F)c(F)c3)cccn2c1N(C)C(=O)c1ccc(C)cc1	94	5	.	.	.	.
O=C(Nc1ccccc1Cl)c1cc(C2CCCCN2C(=O)c2ccccc2)on1 (stereo not given)	104	0	.	.	.	.
CCN(CC)c1ccc(NC(=O)COC(=O)c2cccs2)cc1	102	2	2	i	100*	-23
CCCS(=O)(=O)NC(=O)C1(C)CCCN(C(=O)c2c(F)ccc(C)c2F)C1 (stereo not given)	96	-7	.	.	.	.
CCCCn1c(=O)c(CCC(=O)OCC(=O)NC(=O)NCCOC)nc2ccccc21	102	-2	-4	i	36	-3
Cc1ccc(-n2c(C)cc(C(=O)CSc3n[nH]c(N)n3)c2C)cc1	95	-21	-3	i	-27	2
O=C(O)c1c[nH]c(=S)n1-c1ccc(F)cc1	100	4	-2	i	104*	27
Cc1c(C)n(C(=O)CSc2nccn2C)c2ccccc12	91	-57	-3	i	61*	-16
Cc1ccc(-c2cc(C(=O)N3CCN(c4ncccn4)CC3)c3ccccc3n2)cc1	95	-107	-6	i	69*	28
O=C(C1=NN(c2ccccc2)C2C(=O)N(c3cccc(Cl)c3)C(=O)C12)c1ccccc1 (stereo not given)	101	7	?	+	-1	.
CCOC(=O)N(C)c1c(CC)nc2c(OCc3ccc(Cl)cc3Cl)cccn12	94	-6	.	.	.	.
Cc1c(Cl)cccc1NC(=S)NNc1ncc(C(F)(F)F)cc1Cl	98	36*	12	i	3	11
O=C(/C=C/c1cccc([N+](=O)[O-])c1)NC(=S)Nc1ccc(CN2CCOCC2)cc1	96	40*	-7	i	-22	22
CCOC(=O)C1(C)CCCN1C(=O)c1cccs1 (stereo not given)	99	3	.	.	.	.
O=S(=O)(Nn1c(O)c(C=C2N=c3ccccc3=N2)sc1=S)c1ccccc1	103	-6	4	i	15	21
OC[C@@H]1CN(Cc2ccc(Cl)cc2)C[C@H](n2cnc3c(N4CCN(c5ccccc5)CC4)ncnc32)O1	102	-7	.	.	.	.
CCCNC(=O)C1(C)CCN(C(=O)c2ccc3c(c2)CCO3)C1 (stereo not given)	106	-3	.	.	.	.
CCn1c2ccccc2c2cc(/C(C)=N/O)ccc21	88	-6	1	i	1	11
CCn1c(SCc2nc3sc(C(=O)O)c(C)c3c(=O)[nH]2)nc2ccccc21	122	-30	83*	+	26	25
O=C(COc1ccccc1)NCC(=O)Nc1ccc(S(=O)(=O)NCc2ccco2)cc1	95	-9	4	i	-6	26
COc1ccc(-c2coc3c(C(=O)NCC(C)C)cccc23)c(C)c1	94	-11	.	.	.	.
COc1ccc2oc(-c3ccncc3)cc(=O)c2c1	98	40*	.	.	.	.
CCOc1ccc(C(C(=O)NCC2CCCO2)N(Cc2ccccc2)C(=O)c2snc(C(N)=O)c2N)cc1 (stereo not given)	97	-12	-2	i	28	26
CCOC(=O)COn1c(=O)c(-c2cc3ccccc3o2)[n+]([O-])c2ccccc21	96	20	64	+	18	-4
SMILES	ABCB6 inh MLPCN	MLLE-PAM2 inh	eIF4H FP inh	PABP FP inh	PHOSPHO1 block	AI-2 QS mod
CC(C)Oc1ccc(C(=O)NC2=NCCS2)cc1	94	40*	-3	i	9	22
COc1ccc(OCC(=O)Nc2ccc3c(c2)nc(CCN2CCCC2)n3C)cc1	96	-14	-11	i	51	14
Cc1ccc(C(=O)N2CCN(S(=O)(=O)c3ccccc3[N+](=O)[O-])CC2)o1	100	-9	51*	i	2	20
CC1(c2ccc(OC(F)F)cc2)NC(=O)N(CC(=O)Nc2ccccc2)C1=O (stereo not given)	97	-8	-10	i	40	-91*
O=S1(=O)CC(N2CCN(Cc3ccccc3F)CC2)CN1Cc1cn(Cc2cccc(Cl)c2)nn1 (stereo not given)	99	.	.	.	.	.
COc1ccc(N2C(=O)CC(Sc3ccccc3C(=O)O)C2=O)c([N+](=O)[O-])c1 (stereo not given)	103	28	-5	i	34	16
CC1=NOC2(C1)N(C)c1ccccc1C2(C)C (stereo not given)	98	10	4	i	14	22
CCCCCC(=O)N1C[C@@H](n2cc(C3CC3)nn2)[C@H](O)C[C@@H]1c1ccc(C)cc1	100	16	.	.	.	.
CSc1nnc(NC(=O)c2nc(S(=O)(=O)Cc3cccc(C)c3)ncc2Cl)s1	106	21	-5	i	17	21
CCC(C(=O)NC1CC1)n1nc(C)c2c(C)n(-c3ccccc3)nc2c1=O (stereo not given)	108	-12	-8	i	65*	1
Cc1cccc(OCC(=O)N2CCOCC2)c1	96	1	8.3*	+	5	16
O=C(Cn1nnc(-c2cc(C(F)(F)F)cc(C(F)(F)F)c2)n1)NNC(=S)Nc1ccc(Cl)cc1	99	41*	14	i	46	45
O=C(O)C1Nc2c(C(=O)N3CCOCC3)cccc2C2C=CCC12 (stereo not given)	93	31	99*	+	63*	-6
COc1ccc(C2C(C#N)=C(N)OC3=C2C(=O)CC(C)(C)C3)c([N+](=O)[O-])c1OC (stereo not given)	96	45*	-8	i	-79	12
C[C@@H]1CN([C@@H](C)CO)C(=O)c2cc(-c3ccncc3)cnc2O[C@H]1CN(C)C(=O)c1cccc(F)c1	100	-29	.	.	.	.
CN1CCCCC1(C)C(=O)NCc1ccc(F)cc1 (stereo not given)	97	-6	.	.	.	.
C=CCn1c(SCc2nc3sc(C(=O)O)c(C)c3c(=O)[nH]2)nnc1-c1ccc(F)cc1	101	-44	-6	i	21	18
c1cc(-c2ccsc2)n2cnnc2c1	100	6	.	.	.	.
O=S(=O)(/C=C/c1ccccc1)N1CCN(c2cccc(Cl)c2)CC1	69*	-2	-4	i	19	7
COc1ccc(OC)c(CCNC(=O)C(C)n2nc(C)c3c(C)n(-c4ccccc4)nc3c2=O)c1 (stereo not given)	99	4	-1	i	70*	-2
Cc1ccc(NC(=O)NCc2ccccn2)cc1Cl	97	8	2	i	53	-2
O=C1NC(=S)S/C1=C1\Sc2ccccc2N1CCCS(=O)(=O)O	96	27	6	i	72*	24
CCOC(=O)C(C)Sc1nnc(Cc2cc(=O)[nH]c(=O)[nH]2)n1-c1ccc(Cl)cc1 (stereo not given)	99	45*	2	i	4	21
COC(=O)\C(C(C)=O)=C(/C=C/C=C/C=C/N(C)C)N(C)C	106	3	90*	+	28	5
